Screens deposited in PubChem by several laboratories.
Measles CPE = compounds protecting cells from measles virus cytopathic effect, primary screen, measles RdRp inhibitor project, single point, MLSMR library, absorbance; Measles virus-infected cells, CPE protection; actives 1.5% (n = 140,000); protection (pct of control), % at 4 µM; in the data active = protection mostly above about 24%, no sharp cut-off; inactive = mostly below about 26%
Smad3 inh = Smad3/FoxH1 peptide binding inhibitors, primary screen, biochemical, TR-FRET | Mothers against decapentaplegic homolog 3 (Homo sapiens), P84022 | TR-FRET Smad3/Dy647-FoxH1 peptide binding, europium anti-His | inhibition, % at 25 µM | actives 0.29% (n = 88,000) | AID 630, 2007;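 active = compounds that reduce the energy-transfer binding signal between the protein and its labelled peptide by more than half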
Target sequence (P84022 whole entry, looked up): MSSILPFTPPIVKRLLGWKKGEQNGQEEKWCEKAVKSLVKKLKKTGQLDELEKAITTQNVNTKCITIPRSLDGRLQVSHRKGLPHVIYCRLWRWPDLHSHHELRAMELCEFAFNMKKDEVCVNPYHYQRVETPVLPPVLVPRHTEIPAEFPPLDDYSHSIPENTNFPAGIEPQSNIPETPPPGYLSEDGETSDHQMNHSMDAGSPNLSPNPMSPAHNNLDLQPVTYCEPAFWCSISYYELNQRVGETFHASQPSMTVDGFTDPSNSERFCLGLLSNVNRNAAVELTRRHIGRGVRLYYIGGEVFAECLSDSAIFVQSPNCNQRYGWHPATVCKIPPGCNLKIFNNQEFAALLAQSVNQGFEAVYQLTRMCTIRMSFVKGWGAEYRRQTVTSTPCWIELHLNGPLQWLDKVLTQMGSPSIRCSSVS
MT1-MMP txn act = MT1-MMP promoter reporter activation – cell-based, luciferase luminescence, primary screen | HT1080 MT1-MMP promoter luciferase reporter, overnight; hits give high values | activation factor at 10 µM | actives 0.16% (n = 86,000) | AID 750, 2007;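 active = activation factor of at least 2 for MT1-MMP transcription at 10 µM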
Each line names hits and unclear results; the compound was inactive in the other large screens. The list is not random: actives were taken first. Their share in the collection is about 1.7%.

O=C(Nc1ccc(S(=O)(=O)Nc2nccs2)cc1)/C(=C/c1ccccc1Cl)NC(=O)c1ccccc1	none (no result: Smad3 inh, MT1-MMP txn act)
O=CNc1ncn[nH]1	none (no result: Measles CPE, MT1-MMP txn act)
CSc1ccccc1NC(=O)Cn1c(-c2cscn2)nc2ccccc21	Measles CPE 96
NC(N)=NCCCC(=O)O	none (no result: Measles CPE, MT1-MMP txn act)
CCOc1cccc(C(=O)Nc2ccc3oc(Cc4ccc(Cl)cc4)nc3c2)c1	Measles CPE 33
Cc1cccc(-n2c(SCC(=O)Nc3ncc(Cl)cc3Cl)nc3ccccc32)c1	Measles CPE 43 (no result: Smad3 inh, MT1-MMP txn act)
CCOc1ccccc1Nc1nc(N)nc(CSc2nccc(C)n2)n1	Measles CPE 24
COc1ccc(-n2c(CNC(=O)c3ccc(S(=O)(=O)N4CCCC4)cc3)n[nH]c2=S)cc1	none (no result: Smad3 inh, MT1-MMP txn act)
Cc1cc(C)cc(NC(=O)C(Nc2ccccc2)c2ccccc2)c1 (stereo not given)	Measles CPE 46 (no result: Smad3 inh, MT1-MMP txn act)
O=C(O)CCCSc1nc2ccccc2s1	none (no result: Measles CPE, MT1-MMP txn act)
CCCCCCCCCC[n+]1cccc(C(=O)N(CC)CC)c1	none (no result: Smad3 inh, MT1-MMP txn act)
Cc1ccc(C(=O)CC(=O)COc2ccc(Cl)cc2)cc1	none (no result: Smad3 inh, MT1-MMP txn act)
Nc1c(C(=O)c2ccccc2)oc2ccccc12	none (no result: MT1-MMP txn act)
COc1cccc(C2SCC(=O)N2c2ccc(Br)cc2)c1OC (stereo not given)	none (no result: Smad3 inh, MT1-MMP txn act)
CCN(CC)S(=O)(=O)c1cc(NC(=O)CCNC(=O)c2ccccc2Cl)ccc1C	none (no result: Smad3 inh, MT1-MMP txn act)
O=C(O)CCSc1ncnc2nc[nH]c12	none (no result: Measles CPE, MT1-MMP txn act)
O=C(O)[C@@H]1[C@H](C(=O)NCc2cccnc2)[C@@H]2C=C[C@H]1O2	none (no result: Measles CPE, MT1-MMP txn act)
c1ccc(-c2nc(-n3nc4ccccc4n3)nc3ccccc23)cc1	none (no result: Smad3 inh, MT1-MMP txn act)
Cc1ccc(C(=O)NC(C)c2ccccc2)o1 (stereo not given)	Measles CPE 34
O=C(NCCOc1ccccc1F)c1cc(F)c(F)cc1Cl	Measles CPE 33 (no result: Smad3 inh, MT1-MMP txn act)
CCc1c2c(nc3ccc(N(C)C)cc13)-c1cccc(=O)n1C2	none (no result: Measles CPE, Smad3 inh)
O=S(=O)(NCC1CCCO1)c1ccc(S(=O)(=O)N(Cc2ccc(F)cc2)Cc2ccco2)cc1 (stereo not given)	none (no result: Smad3 inh, MT1-MMP txn act)
CN(C)C[C@@H](O)c1ccc(Cl)c2ccccc12	none (no result: Measles CPE, MT1-MMP txn act)
COc1ccc(N2CCN(c3nc(Cl)nc(Nc4ccc(F)cc4)n3)CC2)cc1	none (no result: Smad3 inh, MT1-MMP txn act)
O=C(NCc1ccc2[nH]c3c(c2c1)CCCC3)c1ccc(S(=O)(=O)N2CCCC2)cc1	none (no result: Smad3 inh, MT1-MMP txn act)
CCN1CC(c2ccccc2)C(c2ccc(Cl)cc2)=N1 (stereo not given)	none (no result: Smad3 inh, MT1-MMP txn act)
Cc1ccc(-c2nc3cc(C)ccc3o2)cc1	Measles CPE 56 (no result: MT1-MMP txn act)
O=C1N=C(N2CCN(c3ccccc3)CC2)S/C1=C\c1cn[nH]c1-c1ccccc1	Measles CPE 29 (no result: Smad3 inh, MT1-MMP txn act)
COc1ccc(CC(NC(C)=O)C(=O)NC2CCN(C(=O)Nc3ccc(Cl)cc3)CC2)cc1OC (stereo not given)	Smad3 inh 79
O=C(COC(=O)/C(=C/c1cccs1)c1cccs1)NC(c1ccccc1)c1ccccc1	none (no result: Smad3 inh, MT1-MMP txn act)
O=C(COc1ccc(Br)cc1CO)Nc1ccc(F)cc1	none
O=C(Nc1ccccc1F)c1ccc(CSc2ccccc2)o1	none (no result: Smad3 inh, MT1-MMP txn act)
CCOC(=O)C1=C(C)NC(C)=C(C(=O)OCC)C1c1nc2ccccc2[nH]1	none (no result: Measles CPE, Smad3 inh)
COc1c2ccoc2nc2c(OC)c(OCC(O)C(C)(C)O)ccc12 (stereo not given)	none
COc1ccc2oc(-c3ccccc3)c(C(=O)N3CCOCC3)c2c1	none
c1cc2c(cnc3cscc32)s1	Measles CPE 34 (no result: Smad3 inh, MT1-MMP txn act)
Nc1ncnc2c1ncn2C[C@@H](O)C(=O)O	none (no result: Measles CPE, MT1-MMP txn act)
COc1ccc2oc(C(=O)C3CC3)c(N)c2c1	none
Cc1cccc(-n2c(CNC(=O)c3ccc(S(=O)(=O)N4CCCC4)cc3)n[nH]c2=S)c1	Measles CPE 36 (no result: MT1-MMP txn act)
O=C(NCCc1c[nH]c2ccccc12)[C@H]1C[C@@H]1[C@H](NP(=O)(c1ccccc1)c1ccccc1)c1ccccc1	none (no result: Measles CPE, Smad3 inh)
C=CCN1C(=O)C(CC(=O)Nc2ccc(C)cc2)SC1=Nc1c(C)n(C)n(-c2ccccc2)c1=O (stereo not given)	none
COc1ccccc1C(C)NC(=O)c1ccc(C)o1 (stereo not given)	none (no result: MT1-MMP txn act)
CCN(CC)S(=O)(=O)c1ccc(/C=C/C(=O)OCC(=O)Nc2ccc(S(N)(=O)=O)cc2)cc1	Measles CPE 28 (no result: Smad3 inh, MT1-MMP txn act)
O=C(NNC1=Nc2cccc3cccc1c23)c1ccccc1Cl	none (no result: Smad3 inh, MT1-MMP txn act)
CN(C)c1ccc(C(=O)c2ccccc2)cc1	Measles CPE 44
CCCN1CCCc2cc(CN)ccc21	Smad3 inh 53
CCn1cnc2sc(C(=O)N(Cc3ccc(N(C)C)cc3)Cc3ccco3)c(C)c2c1=O	Measles CPE 55
O=S(=O)(Nc1cccc2c1CCCC2)c1ccc(Cl)cc1	none (no result: Smad3 inh, MT1-MMP txn act)
CCc1ccccc1NC(=O)N1CCC(NC(=O)C(Cc2ccc(OC)c(OC)c2)NC(C)=O)CC1 (stereo not given)	none
CCOCC(=O)Nc1nc2ccc(S(C)(=O)=O)cc2s1	none
CCc1c(O)nc(SCC(=O)Nc2ccc3c(c2)CCC3)[nH]c1=O	none
O=C1[C@@H]2[C@H](C(=O)N1Cc1cccnc1)[C@H]1C=C[C@@H]2C1	none
CCCC[C@@H]1C[C@H]1C(NS(=O)(=O)c1cccc2cccnc12)c1ccc(-c2ccccc2)cc1 (stereo not given in full)	none (no result: Measles CPE, Smad3 inh)
COc1ccc(/C=N/Nc2ccc(C(F)(F)F)cc2[N+](=O)[O-])cc1O	none (no result: Smad3 inh, MT1-MMP txn act)
COc1ccc(CCNC(=O)c2ccc(CNS(=O)(=O)c3cc(C)ccc3C)cc2)cc1OC	none (no result: Smad3 inh, MT1-MMP txn act)
CN1CCCc2cc(C=O)ccc21	none
CCOC(=O)c1c(C2CC2)csc1NC(C)=O	Measles CPE 36
CCOc1ccc(/C=N/Nc2ccc(C(F)(F)F)cc2[N+](=O)[O-])cc1O	Measles CPE 32 (no result: Smad3 inh, MT1-MMP txn act)
CC(=O)c1c(C)[nH]c(C(=O)NCc2ccccc2Cl)c1C	none
COc1cccc(NC(=O)CCC(=O)Nc2cccc(OC)c2)c1	none (no result: Smad3 inh, MT1-MMP txn act)
